Test [1] has as its target human Thyroid Receptor alpha (THRa1), THRA (gene 7067) (UniProt P10827). Briefly: ATG_THRa1_TRANS: Attagene TRANS-FACTORIAL HepG2 Assay for human Thyroid Receptor alpha (THRa1) (AID 2283014; active means hit-call score of the fitted dose curve at least 0.9, where 1 is the maximum). An outline of the steps:
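Transcripts from GAL4-UAS-driven reporters, measured after 24 h compound exposure by RT-PCR plus capillary electrophoresis of 6-FAM-labeled fragments, were fitted for gain of signal relative to DMSO. Cells: transiently transfected HepG2 expressing NR-Gal4 chimeras.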

Read-out in test [2]: E-selectin (Homo sapiens) (UniProt P16581)
The test can be described thus: BSK_3C_Eselectin: BioMAP Diversity Plus: 3C Assay for Eselectin Biomarker Activity (AID 2283015).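 On Outcome: cell surface E-selectin protein quantified by ELISA 24 h after dosing.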 To be noted: primary human endothelial cells (HUVEC); actives raise or lower the signal. An outline of the steps:
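E-selectin ELISA readout, fitted bidirectionally relative to DMSO, taken 24 h post-dosing in HUVEC cultures of the 3C system. Overt cytotoxicity tracked with sulforhodamine B staining of parallel wells.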

Read-out in test [3]: Interleukin-1 alpha (IL1a), IL1A (gene 3552)
Briefly: BSK_BE3C_IL1a: BioMAP Diversity Plus: BE3C Assay for Interleukin-1 alpha (IL1a) Biomarker Activity (AID 2283016). To be noted: primary human bronchial epithelial cells; actives raise or lower the signal. The essentials: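 IL-1a measured by ELISA after 24 h treatment of human primary bronchial epithelial cells, with gain or loss of signal fitted versus DMSO. Parallel cultures stained with SRB gauge overt cytotoxicity.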

Read-out in test [4]: Monocyte Chemoattractant Protein-1 (MCP1), CCL2 (gene 6347)
The test can be described thus: BSK_3C_MCP1: BioMAP Diversity Plus: 3C Assay for Monocyte Chemoattractant Protein-1 (MCP1) Biomarker Activity (AID 2283017). To be noted: primary human endothelial cells (HUVEC); actives raise or lower the signal. An outline of the steps:
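MCP-1 was measured by ELISA 24 h after dosing in primary HUVEC 3C cultures and fitted in both directions relative to DMSO; cytotoxicity was checked by SRB total-protein staining in parallel wells.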

Read-out in test [5]: Monocyte Chemoattractant Protein-1 (MCP1), CCL2 (gene 6347)
Briefly: BSK_4H_MCP1: BioMAP Diversity Plus: 4H Assay for Monocyte Chemoattractant Protein-1 (MCP1) Biomarker Activity (AID 2283018). To be noted: primary human endothelial cells (HUVEC); actives raise or lower the signal. An outline of the steps:
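ELISA of MCP-1 (CCL2) 24 h after chemical dosing of HUVEC in the BioMAP 4H system. Gain or loss versus DMSO fitted; parallel SRB staining (560 nm) tracked overt cytotoxicity.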

Read-out in test [6]: Interleukin-8 (IL8), CXCL8 (gene 3576)
Briefly: BSK_3C_IL8: BioMAP Diversity Plus: 3C Assay for Interleukin-8 (IL8) Biomarker Activity (AID 2283020). To be noted: primary human endothelial cells (HUVEC); actives raise or lower the signal. An outline of the steps: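 IL-8 was measured by ELISA in HUVEC cultures 24 h after chemical dosing, with gain or loss of signal fitted relative to DMSO. Parallel SRB total-protein staining tracked overt cytotoxicity.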

Test [7] in a line: BSK_3C_SRB: Viability Assessment in the BioMAP Diversity Plus: 3C Assay (AID 2283023).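 Further: fitted both ways against DMSO so a hit may be signal rise or drop.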 To be noted: primary human endothelial cells (HUVEC). The essentials: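 Cytotoxicity readout in parallel HUVEC 3C cultures: after 24 h compound exposure, cells fixed with 10% TCA, stained with 0.1% SRB and read at 560 nm. Gain or loss relative to DMSO fitted.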
Read-out in test [8]: Matrix Metallopeptidase 1 (MMP1), MMP1 (gene 4312)
The test can be described thus: BSK_BE3C_MMP1: BioMAP Diversity Plus: BE3C Assay for Matrix Metallopeptidase 1 (MMP1) Biomarker Activity (AID 2283024). To be noted: primary human bronchial epithelial cells; actives raise or lower the signal. An outline of the steps:
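ELISA measurement of MMP-1 after 24 h compound exposure of primary human bronchial epithelial cells. Changes in either direction fitted relative to DMSO; parallel SRB staining checked overt cytotoxicity.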

Read-out in test [9]: Pselectin, SELP (gene 6403)
The test can be described thus: BSK_4H_Pselectin: BioMAP Diversity Plus: 4H Assay for Pselectin Biomarker Activity (AID 2283026). To be noted: primary human endothelial cells (HUVEC); actives raise or lower the signal. An outline of the steps: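 ELISA of surface P-selectin on HUVEC, 24 h after dosing, with parallel SRB staining (0.1% after 10% TCA fixation, 560 nm) for overt cytotoxicity. Activity fitted in both directions relative to DMSO.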

Test [10] can be described thus: BSK_4H_SRB: Viability Assessment in the BioMAP Diversity Plus: 4H Assay (AID 2283027).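 Further: cells exposed to compound for 24 h before staining.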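 On AC50: curves fitted both ways versus DMSO so AC50 may be loss or gain.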 To be noted: primary human endothelial cells (HUVEC). The essentials:
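HUVEC, 24 h post-dose; 10% TCA fix, 0.1% SRB stain, A560 nm. Total protein = overt cytotoxicity, parallel to biomarker read. Bidirectional fit vs DMSO baseline.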

Test [11] is described as follows: BSK_BE3C_SRB: Viability Assessment in the BioMAP Diversity Plus: BE3C Assay (AID 2283028). To be noted: primary human bronchial epithelial cells. An outline of the steps:
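Cytotoxicity read-out: SRB (0.1%) staining of TCA-fixed (10%) human lung bronchial epithelial cells, absorbance 560 nm, 24 h post-dosing. Curves fitted both directions relative to DMSO.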

Read-out in test [12]: Thrombomodulin, THBD (gene 7056)
Briefly: BSK_3C_Thrombomodulin: BioMAP Diversity Plus: 3C Assay for Thrombomodulin Biomarker Activity (AID 2283029). To be noted: primary human endothelial cells (HUVEC); actives raise or lower the signal. The essentials:
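ELISA measurement of thrombomodulin on HUVEC surface 24 h after chemical dosing; activity fitted in both directions relative to DMSO vehicle.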

Read-out in test [13]: Urokinase-type plasminogen activator receptor (uPAR), PLAUR (gene 5329)
Briefly: BSK_4H_uPAR: BioMAP Diversity Plus: 4H Assay for Urokinase-type plasminogen activator receptor (uPAR) Biomarker Activity (AID 2283030). To be noted: primary human endothelial cells (HUVEC); actives raise or lower the signal. The essentials: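 uPAR level read by ELISA on HUVEC cultures (BioMAP 4H) 24 h post-dosing, analyzed for gain or loss relative to DMSO. Parallel SRB staining assessed overt cytotoxicity.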

Test [14] deals with human Vitamin D Receptor (VDR), VDR (gene 7421) (UniProt P11473). The test can be described thus: ATG_VDR_TRANS: Attagene TRANS-FACTORIAL HepG2 Assay for human Vitamin D Receptor (VDR) (AID 2283022; active means hit-call score of the fitted dose curve at least 0.9, where 1 is the maximum). The essentials: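 Transactivation by an exogenous VDR-Gal4 chimera in transiently transfected HepG2 cells was measured as reporter transcript level 24 hours after chemical treatment. RT-PCR products were analysed by capillary electrophoresis and fitted in the positive direction relative to DMSO.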

Read-out in test [15]: Human Leukocyte Antigen - DR isotype (HLADR), HLA-DRA (gene 3122)
The test can be described thus: BSK_3C_HLADR: BioMAP Diversity Plus: 3C Assay for Human Leukocyte Antigen - DR isotype (HLADR) Biomarker Activity (AID 2283019).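 On Outcome: ELISA of cell-surface HLA-DR on HUVEC 24 h after dosing.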 To be noted: primary human endothelial cells (HUVEC); actives raise or lower the signal. The essentials: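 Bidirectional fitting against DMSO was applied to the HLA-DR ELISA signal from human umbilical vein endothelial cells, 24 h post-dose. Cytotoxicity came from parallel SRB total-protein staining; 3C proliferation was counted by SRB at 48 h.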

A short description of test [16]: BSK_3C_Vis: BioMAP Diversity Plus: 3C Assay for Morphology Visualization (AID 2283025).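 Further: fitted both ways so gain or loss versus DMSO counts.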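 On AC50: light microscopy image of cell morphology used as background control.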 To be noted: primary human endothelial cells (HUVEC). The essentials:
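Light-microscopy visualization of HUVEC cultures at 24 h post-treatment, with DMSO as baseline for bidirectional fitting.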

For test [17], the target named is human Retinoid X Receptor beta (RXRb), RXRB (gene 6257) (UniProt P28702). Briefly: ATG_RXRb_TRANS: Attagene TRANS-FACTORIAL HepG2 Assay for human Retinoid X Receptor beta (RXRb) (AID 2283013; active means hit-call score of the fitted dose curve at least 0.9, where 1 is the maximum). An outline of the steps: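 Readout is reporter transcript induction after 24 h dosing. It is measured by RT-PCR of total RNA followed by fluorescent capillary electrophoresis. HepG2 liver cells carry transfected multiple reporter units driven by an exogenous RXRb-Gal4 fusion; activity is relative to DMSO.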

Read-out in test [18]: Monokine induced gamma interferon (MIG), CXCL9 (gene 4283)
The test can be described thus: BSK_3C_MIG: BioMAP Diversity Plus: 3C Assay for Monokine induced gamma interferon (MIG) Biomarker Activity (AID 2283021). To be noted: primary human endothelial cells (HUVEC); actives raise or lower the signal. An outline of the steps: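 ELISA measurement of MIG in human umbilical vein endothelial cells 24 h after treatment. Cytotoxicity tracked by SRB staining in parallel cultures; gain or loss of signal fitted relative to DMSO.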

Outcome and AC50 data for ten compounds are collected here from PubChem BioAssay (EPA / NIEHS).

Inconclusive results are not listed. The source holds several records for some structures; these can differ, active in one and inactive in another. Activity calls are given as the source filed them. How the source made its calls, unless noted: active means hit-call score of the fitted dose curve at least 0.9, where 1 is the maximum; inactive means score below 0.9.

The term AC50 denotes the concentration giving half of the maximal activity seen.

E-selectin (Homo sapiens), sequence (P16581 whole entry, looked up): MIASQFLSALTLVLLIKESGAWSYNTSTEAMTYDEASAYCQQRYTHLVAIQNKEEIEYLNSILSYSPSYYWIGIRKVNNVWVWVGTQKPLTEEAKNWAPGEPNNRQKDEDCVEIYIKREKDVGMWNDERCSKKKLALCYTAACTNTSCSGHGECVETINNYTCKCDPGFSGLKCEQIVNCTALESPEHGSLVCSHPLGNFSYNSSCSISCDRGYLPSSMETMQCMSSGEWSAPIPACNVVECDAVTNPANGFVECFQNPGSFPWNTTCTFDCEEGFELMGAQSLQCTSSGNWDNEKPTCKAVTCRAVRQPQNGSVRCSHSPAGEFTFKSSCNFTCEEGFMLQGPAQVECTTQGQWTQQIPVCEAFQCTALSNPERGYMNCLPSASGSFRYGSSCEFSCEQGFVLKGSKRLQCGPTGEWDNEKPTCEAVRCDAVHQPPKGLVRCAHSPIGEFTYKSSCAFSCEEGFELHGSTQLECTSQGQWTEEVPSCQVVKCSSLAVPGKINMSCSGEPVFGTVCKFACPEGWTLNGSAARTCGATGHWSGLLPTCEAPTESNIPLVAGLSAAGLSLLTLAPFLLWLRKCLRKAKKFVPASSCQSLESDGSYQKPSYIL
human Vitamin D Receptor (VDR), VDR (gene 7421), sequence (P11473 whole entry, looked up, the tested form may be a part): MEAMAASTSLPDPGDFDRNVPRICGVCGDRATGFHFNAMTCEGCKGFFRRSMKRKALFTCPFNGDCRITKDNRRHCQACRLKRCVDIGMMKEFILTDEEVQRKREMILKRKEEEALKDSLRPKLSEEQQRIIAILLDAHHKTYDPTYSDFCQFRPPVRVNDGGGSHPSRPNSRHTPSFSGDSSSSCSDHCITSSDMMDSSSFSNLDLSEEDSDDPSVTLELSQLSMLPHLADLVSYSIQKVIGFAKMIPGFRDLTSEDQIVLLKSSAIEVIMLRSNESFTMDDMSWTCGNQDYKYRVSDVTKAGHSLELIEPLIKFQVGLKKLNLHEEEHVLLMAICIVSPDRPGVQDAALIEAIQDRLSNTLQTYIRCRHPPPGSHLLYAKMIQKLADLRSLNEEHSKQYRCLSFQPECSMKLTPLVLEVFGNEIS
human Thyroid Receptor alpha (THRa1), THRA (gene 7067), sequence (P10827 whole entry, looked up, the tested form may be a part): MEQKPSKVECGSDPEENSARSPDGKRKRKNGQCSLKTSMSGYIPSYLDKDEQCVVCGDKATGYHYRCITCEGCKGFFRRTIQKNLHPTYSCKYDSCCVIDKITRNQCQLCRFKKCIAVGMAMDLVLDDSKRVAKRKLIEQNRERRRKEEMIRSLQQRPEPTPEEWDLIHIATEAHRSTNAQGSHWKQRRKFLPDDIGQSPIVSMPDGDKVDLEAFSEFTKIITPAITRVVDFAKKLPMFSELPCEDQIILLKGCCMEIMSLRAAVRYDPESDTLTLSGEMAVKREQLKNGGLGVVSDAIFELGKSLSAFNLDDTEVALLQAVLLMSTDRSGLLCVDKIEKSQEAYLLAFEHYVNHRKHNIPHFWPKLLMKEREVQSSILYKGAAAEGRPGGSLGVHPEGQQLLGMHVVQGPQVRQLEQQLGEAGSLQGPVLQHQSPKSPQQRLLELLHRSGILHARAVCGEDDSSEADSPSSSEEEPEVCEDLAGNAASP
human Retinoid X Receptor beta (RXRb), RXRB (gene 6257), sequence (P28702 whole entry, looked up, the tested form may be a part): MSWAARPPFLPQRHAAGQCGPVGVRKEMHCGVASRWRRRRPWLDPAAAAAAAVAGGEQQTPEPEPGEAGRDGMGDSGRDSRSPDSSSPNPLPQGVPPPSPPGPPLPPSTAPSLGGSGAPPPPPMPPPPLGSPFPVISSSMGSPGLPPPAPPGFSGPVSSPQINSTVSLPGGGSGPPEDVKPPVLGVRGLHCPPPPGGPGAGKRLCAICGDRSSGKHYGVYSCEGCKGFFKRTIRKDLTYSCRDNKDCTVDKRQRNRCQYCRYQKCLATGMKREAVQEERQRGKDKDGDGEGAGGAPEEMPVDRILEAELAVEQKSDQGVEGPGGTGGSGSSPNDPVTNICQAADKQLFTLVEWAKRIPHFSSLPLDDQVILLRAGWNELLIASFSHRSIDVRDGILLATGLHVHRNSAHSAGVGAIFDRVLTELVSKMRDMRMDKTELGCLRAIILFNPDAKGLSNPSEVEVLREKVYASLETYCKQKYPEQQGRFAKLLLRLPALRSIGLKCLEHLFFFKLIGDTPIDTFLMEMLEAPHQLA

With `CN(CCO)S(=O)(=O)C(F)(F)C(F)(F)C(F)(F)C(F)(F)C(F)(F)C(F)(F)C(F)(F)C(F)(F)F`, the call in test [1], in test [2], in test [3], in test [4], in test [5] and in test [6] was inactive. The outcome in test [7], in test [8], in [9], in [10], in test [11] and in test [12] was inactive. Also, the outcome in test [13] was inactive. Further, the values for the AC50 in test [8] and in [9] were 1.63 µM (active) and 0.243 µM (active), respectively.
Take `O=S(=O)(c1ccc(OCc2ccccc2)cc1)c1ccccc1O`: the compound was called inactive in [1] and in test [14].
On to `Cc1ccc(C(=O)c2ccccc2)cc1`, for which the compound was classed as inactive in test [1], in [3], in test [8], in [11], in [12] and in test [13]. Further, the AC50 in test [2] was 28.2 µM (active); in test [4], 4.38 µM (active); in test [5], 27 µM (active); in [15] it was 28.2 µM (active); in test [6] it was 0.0156 µM (active); in test [7] it was 31.5 µM (active). Moreover, the concentration at half-maximal activity (AC50) was 38.9 µM (active) in test [16] and 36.5 µM (active) in test [10].
In the case of `Cc1ccc(C)c(S(=O)(=O)O)c1`, the compound was classed as inactive in test [1].
`OCC(CO)(CBr)CBr`: the compound was classed as inactive in test [1], in [2], in test [3], in test [4], in [5] and in test [15]. The outcome in test [6], in [7], in test [8], in test [16], in test [10] and in test [11] was inactive. The outcome in [12] and in test [13] was inactive.
In the case of `CC(O)COc1ccccc1` (stereo unspecified), the result in [1] was inactive.
With `COCN(COC)c1nc(N(COC)COC)nc(N(COC)COC)n1`, the compound was called inactive in test [17], in test [2], in test [3], in test [4], in test [5] and in test [6]. In addition, the outcome in test [7], in [8], in test [16], in test [10], in test [11] and in test [12] was inactive. The result in test [13] was inactive.
With `COc1cc(OC)nc(NC(=O)NS(=O)(=O)Nc2ccccc2C(=O)N(C)C)n1`, the outcome in [2], in [3], in test [4], in test [5], in test [6] and in test [7] was inactive. Moreover, the outcome in [8], in test [16], in test [9], in [10], in test [11] and in [12] was inactive. Besides, the outcome in test [13] was inactive.
Consider `CCOC(=O)c1nc(C(Cl)(Cl)Cl)n(-c2ccc(Cl)cc2Cl)n1`, for which the AC50 in test [1] was 2.11 µM (active). The result in test [14] was inactive.
Turning to `CCC(C)c1ccccc1O` (stereo unspecified), the AC50 in test [17] is 72.8 µM (active). The result in [2], in test [3], in test [4], in test [5], in test [6] and in test [18] was inactive. Further, the call in test [14], in test [7], in test [8], in test [16], in [9] and in test [10] was inactive. In addition, the result in [11], in test [12] and in [13] was inactive.
